Screening data deposited in PubChem by Milwaukee Institute for Drug Discovery.
Compounds with a hit are over-represented: about 6.9% of the library has one in this group of screens.
HCV NS3h FP = hepatitis C NS3 helicase inhibition, primary screen | AID 687043 | NS3h Cy5-dT15 DNA binding, fluorescence polarization | 16,000 tested, 1.6% active | inhibition, % at 100 µM;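 active = inhibition above the average over every tested compound plus 3 SD, cut at about 40% in these data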
Cy5 interf NS3h = enhances or quenches Cy5 fluorescence in NS3h assay; AID 720488; Cy5-dT15 DNA with NS3h, fluorescence interference; actives lie on both sides; signal over control mean, under 1 quenches; fluorescence interference ratio at 100 µM; 16,000 tested, 6% active;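 active = compound fluorescence over control fluorescence at most 0.8, a quencher, or at least a set upper limit, an enhancer; inactive = ratio between 0.8 and the set upper limit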
Each line names hits and unclear results; the compound was inactive in the other large screens.

O=C(NC(c1ccccc1)c1ccccc1)C(=O)c1c[nH]c2ccccc12	Cy5 interf NS3h 0.66
COc1ccccc1NC(=O)c1c(Cl)cccc1Cl	none
Cc1ccc2oc(-c3cccc(NC(=O)c4ccc(-c5ccc([N+](=O)[O-])cc5C)o4)c3C)nc2c1	none
O=C(NCC(c1ccccc1)c1ccccc1)Nc1cccc(Cl)c1	none
O=C(N/N=C\c1ccc(O)c([N+](=O)[O-])c1)/C(=C\c1ccc2c(c1)OCO2)NC(=O)c1ccccc1	none
O=C(Nc1ccc(Cl)cc1)Nc1nnc(-c2cccc(F)c2)s1	none
O=C(O)/C(=C\c1cccc(Br)c1)NC(=O)c1ccccc1	none
O=C(Nc1ccc(Cl)cc1)c1cc2ccccc2cc1O	none
CCN(CC)c1ccc(/C=C2\C(=O)NC(=O)N(c3cccc(C)c3)C2=O)c(OC)c1	Cy5 interf NS3h 1.3
COc1ccc(C(=O)Nc2ccccc2C(=O)NCCC(=O)Nc2ccccc2)cc1	none
O=[N+]([O-])c1ccc(N2CCOCC2)cc1[N+](=O)[O-]	none
CC(=O)Nc1ccc(NS(=O)(=O)c2cc(Cl)ccc2Cl)cc1	none
O=C1NC(=O)/C(=C/c2cccnc2)S1	none
Cc1nc(Nc2nc(-c3ccccc3)cc(=O)[nH]2)nc2c(C)cccc12	none
Cc1ccc(SCC(=O)Nc2cccc([N+](=O)[O-])c2)cc1	none
Cc1c(Cl)c(C(F)(F)F)nn1CC(=O)Nc1ccccc1C(F)(F)F	none
O=C(c1nn2c(c1Br)NC(c1cccs1)CC2C(F)(F)F)N1CCCC1 (stereo not given)	Cy5 interf NS3h 0.51
COc1cc(/C=C2/SC(=S)N(C)C2=O)cc(Cl)c1OCc1ccccc1Cl	none
O=C(NCc1ccccc1)c1nn2c(c1Br)NC(c1cccs1)CC2C(F)(F)F (stereo not given)	none
COc1ccc(/C=C(\C#N)c2nn(-c3ccccc3)c(N)c2C#N)cc1[N+](=O)[O-]	Cy5 interf NS3h 0.79
CCN1C(=O)/C(=C\c2cccc(O)c2)SC1=S	none
O=C1NC(=S)NC(=O)C1=Cc1ccccc1OCc1ccc([N+](=O)[O-])cc1	Cy5 interf NS3h 0.68
CC1=C(C(=O)c2ccccc2)C(c2cccc([N+](=O)[O-])c2)NC(=O)N1 (stereo not given)	none
O=C(NCC1CCCO1)c1nc2nc(-c3ccccc3)cc(C(F)(F)F)n2n1 (stereo not given)	none
O=C(NC(c1ccccc1)c1ccccc1)C1CC1c1ccccc1 (stereo not given)	Cy5 interf NS3h 0.68
N/C(Cc1cccc2ccccc12)=N/OC(=O)c1ccco1	none
O=C(C=C(O)c1ccc(F)cc1)C(F)(F)F	none
CN(C)c1cccc(C(=O)NC2CCCCCC2)c1	none
CSc1ccc(S(=O)(=O)N(CC(=O)Nc2cccc(C)c2)c2ccc(C)cc2)cc1	Cy5 interf NS3h 0.7
CC(NC(=O)c1cc2nc(-c3ccco3)cc(C(F)(F)F)n2n1)C1CC2CCC1C2 (stereo not given)	Cy5 interf NS3h 0.7
O=C(Nc1ccc2ccccc2c1)C1CC(=O)N(c2cccc([N+](=O)[O-])c2)C1 (stereo not given)	none
CCOC(=O)c1c2c(n(C)c1CO)C(=O)C(=O)c1ccc(Br)cc1-2	none
O=C1NC(=O)C(=Cc2ccc(OCc3ccccc3F)cc2)C(=O)N1	none
COc1ccccc1NS(=O)(=O)c1ccc(C)c([N+](=O)[O-])c1	none
COc1ccc(C2Nc3ccccc3C(=O)N2Cc2ccccc2)cc1Cn1nc(C)c(Cl)c1C (stereo not given)	none
COc1ccc(Cl)cc1C(=O)Nc1ccc(Br)cc1	none
CC(=O)Nc1sc2c(c1C(=O)Nc1ccccc1C)CCC2	none
CCC(CO)Nc1cc(Cl)ccc1[N+](=O)[O-] (stereo not given)	Cy5 interf NS3h 0.69
CCN(CC)c1ccc(/C=N\N2C(=O)c3ccccc3C2=O)cc1	Cy5 interf NS3h 1.2
COc1ccc(Br)cc1CN1CCN(S(C)(=O)=O)CC1	Cy5 interf NS3h 0.67
CS(=O)(=O)N(CC(=O)NCCc1ccccc1)c1cc(Cl)cc(Cl)c1	none
COc1ccc(C(=O)Nc2cccc(-c3nc4ccccc4s3)c2)cc1Br	none
O=C1NN(c2ccccc2)C(=O)/C1=C/c1ccc(-c2ccc(C(=O)O)cc2)o1	none
O=C1NC(=O)N(c2ccccc2)C(=O)/C1=C\c1ccc(-c2ccc([N+](=O)[O-])cc2Cl)o1	none
COc1cccc(NC(=O)/C(=C/c2ccc(C)o2)NC(=O)c2ccccc2)c1	Cy5 interf NS3h 0.711
CCOc1ccc(/C=C2/SC(=S)NC2=O)c(OCC)c1	none
Cc1ccc(/C=N\NC(=O)c2ccco2)o1	none
Cc1ccccc1NC(=O)c1c(NC(=O)C(Cl)(Cl)Cl)sc2c1CCC2	Cy5 interf NS3h 0.681
CCN1C(=O)/C(=C\c2ccc(-c3ccc(Cl)cc3Cl)o2)SC1=S	none
CCCCOC(=O)c1ccc(NC(=O)c2cccc(Cl)c2Cl)cc1	Cy5 interf NS3h 0.689
Cc1ccc2oc(C(Cl)(Cl)Cl)cc(=O)c2c1	Cy5 interf NS3h 0.6
O=C1/C(=C/c2ccccc2OCc2ccc([N+](=O)[O-])cc2)SC(=S)N1c1ccccc1	Cy5 interf NS3h 0.75
COc1ccc(Cl)cc1C(=O)Nc1sc2c(c1C(N)=O)CCC(C)C2 (stereo not given)	none
COc1cccc(NC(=O)COc2ccc(C)cc2C)c1	Cy5 interf NS3h 0.785
COc1cc(C(=O)Nc2ccc3oc(-c4ccc5ccccc5c4)nc3c2)cc(OC)c1OC	Cy5 interf NS3h 0.72
O=C(Nc1ccc(NC(=O)c2cc([N+](=O)[O-])ccc2Cl)cc1)c1ccc(Br)cc1	Cy5 interf NS3h 0.54
Cc1ccc(C(C)(C)C)cc1C(=O)c1ccc([N+](=O)[O-])cc1	none
COc1ccc2c(Cl)c(C(=O)Nc3ccc(N4CCOCC4)cc3)sc2c1	none
C=CCOc1c(I)cc(C=C2C(=O)NC(=S)NC2=O)cc1OCC	Cy5 interf NS3h 0.71
CCCC(=O)Nc1ccc(N2CCOCC2)cc1	Cy5 interf NS3h 0.74
CCc1ccc(NC(=O)C(=O)NCCc2ccc(F)cc2)cc1	Cy5 interf NS3h 0.686
CCc1ccc(NC(=O)CSc2nnc(SCC(=O)Nc3ccc(CC)cc3)s2)cc1	none
CNc1ccc([N+](=O)[O-])cc1-n1cnc(-c2ccc(OC)cc2)c1	none
O=C(CCCC(=O)OCC(F)(F)C(F)F)Nc1ccc(NC(=O)CCCC(=O)OCC(F)(F)C(F)F)cc1	Cy5 interf NS3h 0.62
COc1cccc(NC(=O)COc2cc(C)c(Cl)c(C)c2)c1	none
Cc1ccc(NC(=O)c2cc3ccccc3cc2O)c(C)c1	Cy5 interf NS3h 0.77
COc1cc(OC)c([N+](=O)[O-])cc1/C=C(/C#N)C(=O)Nc1ccccc1	none
Cc1cccc(NC(=O)c2ccccc2NC(=O)c2ccccc2F)c1	none
O=C(c1cnn2c(C(F)(F)F)cc(-c3ccc4c(c3)OCO4)nc12)N1CCOCC1	none
COc1cccc(N2C(=O)C(=O)C(=C(O)c3ccccc3)C2c2ccc(Cl)cc2)c1 (stereo not given)	none
COc1ccc(OCCNc2cc(Cl)ccc2[N+](=O)[O-])cc1	none
Cc1c(Cl)c([N+](=O)[O-])nn1CC(=O)Nc1cc(C(F)(F)F)ccc1Cl	Cy5 interf NS3h 0.62
O=C1NC(=O)C(=Cc2ccccc2OCc2ccc(F)cc2)C(=O)N1	none
O=C(Nc1ccc(I)cc1)C(Cc1ccccc1)N1C(=O)c2ccccc2C1=O (stereo not given)	none
COc1ccc(N2C(=O)c3ccccc3NC2c2cccc(F)c2)cc1 (stereo not given)	none
C=CCOC(=O)C1=C(C)NC(C)=C(C(=O)OCC=C)C1c1ccc(O)c(OCC)c1	none
